For twelve compounds, growth results are on record in PubChem BioAssay (NCI).

Among the test systems are SR leukemia; RPMI-8226 leukemia; OVCAR-8 ovarian; OVCAR-5 ovarian; OVCAR-4 ovarian; SK-OV-3 ovarian; IGROV1 ovarian; OVCAR-3 ovarian; HS 578T breast; NCI/ADR-RES ovarian; T-47D breast; BT-549 breast; MDA-MB-435 melanoma; SW-620 colon; MCF7 breast; HCT-116 colon; HCC-2998 colon; KM12 colon.
What all share (assay): NCI-60 one-dose screen, 48 h (100 = growth as untreated, 0 = no growth, -100 = all killed)
What all share (conditions): 10 µM unless noted

About 83,000 compounds went through this panel and 20% of them were active in at least one assay; those are over-represented in the sample as a whole.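 Compound tested at a single concentration for 48 hours in 96-well plates; a percent growth value below 10 was scored as active.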 Values without a mark were called inactive. Calls of active or inactive are those of the source.

In the case of `N/C(=N\OC(=O)CSc1nc2ccccc2s1)c1ccc(Cl)cc1`, the growth with SR leukemia is 84.8%; in the assay with RPMI-8226 leukemia it was 99.4%; in the assay with OVCAR-8 ovarian, 98%; in the assay on OVCAR-5 ovarian it was 100%; in the assay on OVCAR-4 ovarian, 107%; in the assay with SK-OV-3 ovarian it was 101%. In addition, the growth in the assay on IGROV1 ovarian was 89%; with OVCAR-3 ovarian, 111%; in the assay with HS 578T breast, 97%; in the assay with NCI/ADR-RES ovarian, 101%; with T-47D breast it was 96.6%; with BT-549 breast it was 107%. Besides, the growth was 101% with MDA-MB-435 melanoma; 98% with SW-620 colon; 97.4% in the assay on MCF7 breast; 105% with HCT-116 colon; 105% in the assay on HCC-2998 colon; 101% in the assay with KM12 colon.

As for `CCC(C)[C@H]1OC(=O)[C@H](C(C)C)N(C)C(=O)[C@@H](C(C)C)OC(=O)[C@H](C(C)C)N(C)C(=O)[C@@H](C(C)CC)OC(=O)[C@H](C(C)C)N(C)C1=O` (stereo not given in full), the growth in the assay with SR leukemia is 7.44% (active); in the assay on RPMI-8226 leukemia, -19.5% (active); with OVCAR-8 ovarian, 11.6%; in the assay with OVCAR-5 ovarian, 13.4%; with OVCAR-4 ovarian, 10.5%; in the assay on SK-OV-3 ovarian, -15.3% (active). Moreover, the growth was 25.8% with IGROV1 ovarian; 18.3% in the assay on OVCAR-3 ovarian; 32.9% in the assay on HS 578T breast; 2.47% (active) in the assay with NCI/ADR-RES ovarian; 3.65% (active) with T-47D breast; 0.725% (active) in the assay on BT-549 breast. Further, the growth is 16.1% in the assay with MDA-MB-435 melanoma; 17.3% in the assay with SW-620 colon; 8.27% (active) in the assay on MCF7 breast; 8.58% (active) with HCT-116 colon; 23.4% with HCC-2998 colon; 15.7% with KM12 colon.

`CCN(CC)CCCC(C)NCC(=O)NC(c1ccc2c(c1)OCO2)c1cc(Cl)c2cccnc2c1O` (stereo not given): the growth was 39.2% with SR leukemia; 27.9% in the assay with RPMI-8226 leukemia; 25.2% with OVCAR-8 ovarian; 40.6% in the assay on OVCAR-5 ovarian; 11.5% with OVCAR-4 ovarian; 40.6% in the assay with SK-OV-3 ovarian. Also, the growth with IGROV1 ovarian is 20.9%; with OVCAR-3 ovarian it was 10.8%; in the assay with HS 578T breast, 79.7%; in the assay on NCI/ADR-RES ovarian, 38.6%; with T-47D breast, 40.1%; with BT-549 breast, 79%. In addition, the growth with MDA-MB-435 melanoma is 8.56% (active); in the assay with SW-620 colon, 24.2%; in the assay on MCF7 breast, 7.35% (active); in the assay on HCT-116 colon it was 7.29% (active); in the assay with HCC-2998 colon, -11.4% (active); in the assay with KM12 colon it was 9.46% (active).

Take `CCC(CC)N1C(=O)/C(=c2\sc3n(c2=O)C2C(NN=3)N(CC)C(=O)N2CC)c2ccccc21` (stereo not given): the growth in the assay with SR leukemia was 5.6% (active); in the assay on RPMI-8226 leukemia it was 8.29% (active); in the assay on OVCAR-8 ovarian it was 34.8%; in the assay on OVCAR-5 ovarian it was 29.8%; in the assay with OVCAR-4 ovarian, 38.4%; in the assay on SK-OV-3 ovarian, 42.6%. In addition, the growth with IGROV1 ovarian was 23%; with OVCAR-3 ovarian, 7.62% (active); in the assay with HS 578T breast it was 25.6%; in the assay with NCI/ADR-RES ovarian, 11%; in the assay on T-47D breast, 66.5%; in the assay with BT-549 breast it was 78.6%. The growth in the assay with MDA-MB-435 melanoma was -8.32% (active); in the assay with SW-620 colon, 27.2%; in the assay with MCF7 breast it was 15%; in the assay on HCT-116 colon it was 15.1%; in the assay with HCC-2998 colon it was 21.7%; with KM12 colon it was 14.2%.

On to `Cn1cc(-c2nnc(N)nc2-c2cn(C)c3ccc(F)cc23)c2cc(F)ccc21`, for which the growth in the assay on SR leukemia was 85.6%; with RPMI-8226 leukemia, 106%; in the assay on OVCAR-8 ovarian, 89.6%; in the assay with OVCAR-5 ovarian, 103%; in the assay on OVCAR-4 ovarian, 97.4%; in the assay with SK-OV-3 ovarian, 112%. The growth is 101% in the assay on IGROV1 ovarian; 103% in the assay with OVCAR-3 ovarian; 90.8% in the assay on HS 578T breast; 99.8% in the assay on NCI/ADR-RES ovarian; 69.1% in the assay with T-47D breast; 99.8% with BT-549 breast. Besides, the growth in the assay on MDA-MB-435 melanoma was 101%; with SW-620 colon it was 102%; in the assay with MCF7 breast it was 87.2%; in the assay with HCT-116 colon, 92.7%; with HCC-2998 colon, 104%; with KM12 colon, 90.8%.

In the case of `Oc1ccccc1/C=N/Nc1nc(N/N=C/c2ccccc2O)nc(N2CCOCC2)n1`, the growth in the assay with SR leukemia is 16%; with RPMI-8226 leukemia, 53.6%; with OVCAR-8 ovarian it was 12.7%; in the assay on OVCAR-5 ovarian, 37%; with OVCAR-4 ovarian, -11.7% (active); in the assay on SK-OV-3 ovarian it was 11.9%. Also, the growth is 37% in the assay with IGROV1 ovarian; 33.6% in the assay with OVCAR-3 ovarian; 47% in the assay with HS 578T breast; 22.9% in the assay on NCI/ADR-RES ovarian; 46.1% in the assay on T-47D breast; 76.3% in the assay with BT-549 breast. For the same compound, the growth is 58.9% in the assay on MDA-MB-435 melanoma; 38.5% with SW-620 colon; 40% in the assay on MCF7 breast; 19.2% in the assay on HCT-116 colon; 58.9% in the assay with HCC-2998 colon; 52.7% in the assay on KM12 colon.

Turning to `COc1ccc(N2CCN(C(=O)CSc3ccc(-c4nc5cc(C)c(C)cc5[nH]4)cn3)CC2)cc1`, the growth in the assay on SR leukemia is 43.6%; with RPMI-8226 leukemia, 17.1%; in the assay with OVCAR-8 ovarian, 56.4%; in the assay with OVCAR-5 ovarian, 93.5%; in the assay on OVCAR-4 ovarian, 37.6%; in the assay on SK-OV-3 ovarian, 94.6%. The growth was 68.2% with IGROV1 ovarian; 80.4% with OVCAR-3 ovarian; 94.8% in the assay with HS 578T breast; 49.3% with NCI/ADR-RES ovarian; 21.5% in the assay on T-47D breast; 32.9% with BT-549 breast. Besides, the growth in the assay with MDA-MB-435 melanoma is 73.1%; in the assay on SW-620 colon it was 85.5%; in the assay on MCF7 breast it was 42.8%; in the assay on HCT-116 colon, 74.3%; in the assay with HCC-2998 colon, 94.2%; in the assay with KM12 colon, 53.2%.

`NS(=O)(=O)c1ccc(-n2cc(CC=O)nn2)cc1`: the growth is 101% in the assay on SR leukemia; 109% with RPMI-8226 leukemia; 106% in the assay with OVCAR-8 ovarian; 104% with OVCAR-5 ovarian; 101% with OVCAR-4 ovarian; 112% with SK-OV-3 ovarian. For the same compound, the growth with IGROV1 ovarian was 102%; with OVCAR-3 ovarian, 109%; in the assay on HS 578T breast, 104%; with NCI/ADR-RES ovarian it was 104%; in the assay on T-47D breast it was 102%; in the assay with BT-549 breast, 111%. Besides, the growth is 102% with MDA-MB-435 melanoma; 109% with SW-620 colon; 93.6% with MCF7 breast; 108% in the assay with HCT-116 colon; 97.9% in the assay on HCC-2998 colon; 112% in the assay on KM12 colon.

As for `Oc1ccc(CSc2nnc(-c3ccncc3)n2-c2ccccc2)c2cccnc12`, the growth in the assay with SR leukemia was 35.6%; in the assay with RPMI-8226 leukemia, 13.6%; in the assay on OVCAR-8 ovarian, 18.3%; in the assay on OVCAR-5 ovarian it was 45.7%; in the assay on OVCAR-4 ovarian, 17%; in the assay on SK-OV-3 ovarian it was 9.36% (active). In addition, the growth is 8.84% (active) in the assay with IGROV1 ovarian; 5.81% (active) in the assay on OVCAR-3 ovarian; 15.4% in the assay with HS 578T breast; 9.52% (active) with NCI/ADR-RES ovarian; 14.5% in the assay with T-47D breast; 41.9% in the assay with BT-549 breast. Besides, the growth in the assay with MDA-MB-435 melanoma is 20%; in the assay on SW-620 colon, 16.5%; in the assay on MCF7 breast it was 2.74% (active); with HCT-116 colon, 22.5%; in the assay on KM12 colon it was 16.9%.

Regarding `CCN1C(=O)N(CC)C2SC(N/N=C/C=C/c3ccccc3OC)=NC21` (stereo not given), the growth with SR leukemia was 27.5%; in the assay with RPMI-8226 leukemia it was 14.3%; with OVCAR-8 ovarian, 22.3%; in the assay on OVCAR-5 ovarian it was 37.7%; in the assay on OVCAR-4 ovarian, 68.6%; in the assay on SK-OV-3 ovarian it was 52.8%. Besides, the growth with IGROV1 ovarian is 21.4%; in the assay on OVCAR-3 ovarian, -39.6% (active); in the assay on HS 578T breast, 27.1%; with NCI/ADR-RES ovarian, 11.9%; in the assay on T-47D breast, 67.3%; with BT-549 breast, 18.7%. Also, the growth in the assay with MDA-MB-435 melanoma was -16.7% (active); in the assay with SW-620 colon, 20.4%; with MCF7 breast it was 12.9%; with HCT-116 colon it was 6.23% (active); in the assay with HCC-2998 colon, 8.41% (active); in the assay with KM12 colon, 11.6%.

For `N/C(=N\c1nc2ccc([N+](=O)[O-])cc2s1)C(Cl)(Cl)Cl`, the growth in the assay on SR leukemia was 57.7%; in the assay with RPMI-8226 leukemia it was 38.9%; with OVCAR-8 ovarian, 73.5%; in the assay on OVCAR-5 ovarian, 84.1%; with OVCAR-4 ovarian it was 67.9%; in the assay on SK-OV-3 ovarian, 82.6%. Besides, the growth in the assay with IGROV1 ovarian was 65.1%; with OVCAR-3 ovarian, 47.4%; in the assay with HS 578T breast, 79.9%; with NCI/ADR-RES ovarian it was 73.4%; in the assay on T-47D breast, 30.7%; in the assay with BT-549 breast, 93.3%. Further, the growth in the assay on MDA-MB-435 melanoma was 83.6%; with SW-620 colon, 70.5%; in the assay with MCF7 breast, 40%; in the assay on HCT-116 colon, 53.9%; in the assay on HCC-2998 colon it was 74%; in the assay with KM12 colon it was 37.6%.

Take `Cc1ccc(NC(=O)c2ccc(CN3CCN(C)CC3)c(I)c2)cc1Oc1ccc(-c2[nH]nc3ncnc(N)c23)cc1`: the growth with SR leukemia is 4.76% (active); in the assay on RPMI-8226 leukemia, -3.29% (active); in the assay with OVCAR-8 ovarian, 91.8%; in the assay with OVCAR-5 ovarian, 95.8%; with OVCAR-4 ovarian it was 96.1%; with SK-OV-3 ovarian, 109%. Further, the growth in the assay on IGROV1 ovarian was 88%; with OVCAR-3 ovarian, 102%; with HS 578T breast, 66.2%; in the assay on NCI/ADR-RES ovarian it was 44.5%; in the assay with T-47D breast, 112%; in the assay with BT-549 breast, 103%. The growth in the assay on MDA-MB-435 melanoma is -67.5% (active); in the assay on SW-620 colon, -67.3% (active); in the assay on MCF7 breast, -27% (active); with HCT-116 colon, -26.6% (active); in the assay on HCC-2998 colon, 108%; in the assay on KM12 colon it was 20.7%.
